Only some compounds are listed: those with a hit (about 22% of all), similar ones and a draw of the others.
Pf growth 48h: P. falciparum growth inhibition at 48 hours (one generation) | Potency, µM (series often up to 28.7 µM), for the others: at the highest dose activity change, negative = inhibition, hits mostly inhibitors | AID 504832 | hit rate 5.9% among 310,000 | P. falciparum luciferase growth in erythrocytes, 48 h; further: potency means the concentration at half of the fitted maximal effect; on the % scale 0 is the no-effect control and ±100 the full control effect
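In quantitative HTS format, infected erythrocytes bearing luciferase-reporter parasites were treated for a single generation at 37 C. Luminescence after adding detection reagent served as the growth measure.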
Pf growth 96h: P. falciparum growth inhibition at 96 hours; P. falciparum luciferase reporter growth, 96 h; Potency, µM (series often up to 28.7 µM), for inactives: at the top dose activity change, negative = inhibition, usual class: inhibitors; hit rate 6.9% among 320,000; AID 504834; further: potency means the concentration at half of the fitted maximal effect; on the % scale 0 is the no-effect control and ±100 the full control effect
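Erythrocytes infected with luciferase-expressing P. falciparum were dispensed at 2% hematocrit and 0.05% parasitemia (final), then incubated with compounds 96 hours at 37 C in 5% CO2. Luminescence after detection reagent addition reported growth.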
Cycloheximide cs: counter-screen for Shiga toxin inhibitors: cycloheximide protein synthesis inhibition; cell reporter, cycloheximide protein synthesis inhibition counterscreen; hit rate 12% among 300,000; max response, %; in the data active means max response mostly above about 13%, no sharp cut-off; inactive means mostly below about 14%; further: read at 38.3 µM for the half of the compounds with a filed dose; 0% is about no effect
Shiga inhibitor: Shiga toxin inhibition. Vero cells, Shiga toxin protein synthesis inhibition reporter. inhibition, % at 38.7 µM. hit rate 9.2% among 290,000. AID 2315; in the data active means inhibition mostly above about 28%, no sharp cut-off; inactive means mostly below about 43%; further: 0% is about no effect
LmPK inhibitor: inhibitors of Leishmania mexicana pyruvate kinase; Q27686; purified LmPK, Kinase-Glo ATP luminescence, 1 h; Potency, µM (top dose mostly 57.5 µM), without a hit: at the top dose activity change, negative = inhibition, usual class: inhibitors; hit rate 0.37% among 290,000; AID 1721; further: potency means the concentration at half of the fitted maximal effect; on the % scale 0 is the no-effect control and ±100 the full control effect
Target sequence (Q27686 whole entry, looked up): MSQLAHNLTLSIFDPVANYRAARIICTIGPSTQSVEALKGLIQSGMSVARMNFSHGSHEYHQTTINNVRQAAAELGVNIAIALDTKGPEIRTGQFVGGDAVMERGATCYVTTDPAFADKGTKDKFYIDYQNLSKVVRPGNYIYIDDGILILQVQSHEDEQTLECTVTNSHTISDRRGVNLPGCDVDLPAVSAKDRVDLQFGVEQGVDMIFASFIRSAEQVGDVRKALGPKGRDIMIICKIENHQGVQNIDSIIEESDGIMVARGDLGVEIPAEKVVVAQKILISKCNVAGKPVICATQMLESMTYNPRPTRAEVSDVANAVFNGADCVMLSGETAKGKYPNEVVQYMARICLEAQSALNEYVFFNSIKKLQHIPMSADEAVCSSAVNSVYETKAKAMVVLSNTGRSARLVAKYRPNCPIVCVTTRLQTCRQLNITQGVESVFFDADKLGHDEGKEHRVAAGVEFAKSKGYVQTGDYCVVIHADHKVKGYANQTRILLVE
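Pyruvate kinase activity monitored as ATP production (luciferase luminescence). Conditions: 0.1 nM enzyme, 0.5 mM PEP, 0.1 mM ADP, 1 h, RT; normalized against uninhibited and no-enzyme wells.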
* marks the source's active call; other numbers are inactive results; ? = inconclusive; / = not tested or not shown; [ ] = dose if it differs, or a comment. Unless noted, the call rests on the fitted dose curve; in most records, active means well fitted inhibition curve with a large enough effect; inconclusive means small, poorly fitted or top-dose-only effect, or another doubt; inactive means no such curve, though single readings can be large or run the other way.

SMILES	Pf growth 48h	Pf growth 96h	Cycloheximide cs	Shiga inhibitor	LmPK inhibitor
CCOc1ccc(OCCCC(=O)NCCc2ccc(OC)cc2)cc1	-1.6%	?	6.4	-21.9	-3.1%
CCCc1nc2cc(Cl)c([N+](=O)[O-])cc2o1	-22.4%	?	4.4	38.2	6.7%
C=C(C)COc1ccc(-c2[nH]ncc2Oc2ccccc2OCC)c(O)c1	1.31µM*	1.17µM*	8.6	26.3	7.0%
CN1CCN(S(=O)(=O)c2ccc(NC(=O)Cc3ccc([N+](=O)[O-])cc3)cc2)CC1	27.4%	4.0%	-1.8	-5.0	-5.9%
O=C(C1=C[C@H](c2coc3ccccc3c2=O)C[C@H](OCc2ccc(CO)cc2)O1)N1CCN(Cc2ccc3c(c2)OCO3)CC1	1.47µM*	1.31µM*	-1.8	-3.9	7.0%
CNC1CCc2cc(OC)c(OC)c(OC)c2-c2ccc(OC)c(=O)cc21 (stereo not drawn)	-18.3%	-28.5%	/	/	/
CCOc1ccc2nc(NC(=O)CSc3nc4ccccc4c(=O)n3Cc3ccco3)sc2c1	?	1.31µM*	-0.4	-0.7	0.3%
CCC1CCCCN1Cc1nc2c(c(=O)n(C)c(=O)n2C)n1CCCc1ccccc1 (stereo not drawn)	?	?	-4.1	-13.1	2.8%
CC1(C)CN=C(N(Cc2ccccc2)C(=O)Nc2ccccc2)S1	139.3%	95.9%	65.3*	76.1*	-1.8%
Cc1cc(NC(=O)c2cc3n(n2)C(C(F)(F)F)CC(c2ccco2)N3)n(-c2ccccc2)n1 (stereo not drawn)	9.28µM*	?	-2.1	-12.2	-2.5%
CNc1nc(-c2ccc3c(c2)CCN3C(=O)c2ccccc2F)cs1	?	43.4%	53.6*	94.5*	-28.3%
O=C(O)c1cc(NCc2ccccc2)ccc1N1CCOCC1	/	-3.6%	-4.1	-23.6	-10.5%
COc1ccc2nc(NC(=O)C3CCCN(S(=O)(=O)c4cccs4)C3)sc2c1 (stereo not drawn)	9.28µM*	?	2.2	-2.0	-2.0%
CCCc1cc(=O)oc2cc(OC(=O)CN3C(=O)NC4(CCCC4)C3=O)ccc12	-14.4%	?	/	/	/
COc1ccc(CCC(=O)NCC23CC4CC(CC(C4)C2)C3)cc1	-9.9%	-9.7%	14.8*	-19.2	-2.0%
COc1cc(C(=O)N2CCC(NC(=O)C(Cc3ccc(C)cc3)NC(C)=O)CC2)cc(OC)c1OC (stereo not drawn)	-4.3%	5.86µM*	-1.2	13.8	2.6%
COc1ccc(C(=O)OCCOc2ccccc2C(C)=O)c(O)c1	0.0%	-14.6%	12.7*	40.8	15.8%
CC1(C)CCCN(C(=O)c2ccc3c(c2NCCO)C(=O)c2ccccc2C3=O)C1	13.1µM*	?	-5.0	2.4	-20.6%
COCC(C)NC(=O)/C=C/c1ccc(OC)cc1 (stereo not drawn)	88.9%	-4.5%	18.9*	36.2	-11.0%
O=C(NCc1ccco1)c1cccc(S(=O)(=O)N2CCc3ccccc32)c1	5.7%	-13.9%	-0.4	-3.5	1.6%
CN1CCc2c(sc(NC(=O)CSc3ccc(F)cc3)c2-c2nc3ccccc3s2)C1	/	/	-6.2	-12.7	/
CCOC(=O)c1sc(=NC(=O)c2ccccc2)n(C)c1C	462.2%	89.9%	35.9*	89.5*	10.1%
O=C(NC1=NCCS1)c1cccc(NC(=O)c2ccco2)c1	58.2%	7.6%	0.4	5.9	-0.2%
CN1CCN(C(=S)NC(=O)c2ccc(C(C)(C)C)cc2)CC1	-13.6%	-19.8%	-1.6	-7.8	-7.0%
c1coc(-c2ccnc3ncnn23)c1	-12.2%	10.9%	-3.6	-2.1	4.4%
SMILES	Pf growth 48h	Pf growth 96h	Cycloheximide cs	Shiga inhibitor	LmPK inhibitor
O=C(O)CCCN1C(=O)/C(=C\C(Cl)=C\c2ccccc2)SC1=S	9.28µM*	?	-0.2	-5.6	3.4%
C/C(=N/NS(=O)(=O)c1cc(C)ccc1C)c1ccncc1	-9.7%	11.7µM*	1.1	-9.4	-2.1%
O=C(CSc1ccccn1)Nc1ccc2c(c1)OCO2	46.7%	55.5%	34.5*	100.8*	0.5%
Cc1onc(-c2ccccc2)c1CNC(=O)Nc1ccc(C(F)(F)F)cc1	6.57µM*	4.15µM*	10.5	-2.0	0.7%
CSc1ncccc1C(=O)OCc1ccccc1	25.8%	5.4%	31.3*	87.0*	-6.0%
Cc1noc(C)c1C(=O)N1CCN(c2ccc(OCc3ccccc3)cc2)CC1	-13.1%	-14.8%	3.5	-4.7	-4.0%
Cc1ccc(NC(=O)c2ccc(NCCN)c([N+](=O)[O-])c2)cc1	?	?	20.0*	33.4*	-0.2%
Cc1ccc(C(=O)Nc2ccc(C(=O)NCC3CCCO3)cc2)cc1 (stereo not drawn)	-6.6%	?	0.9	-2.7	-3.0%
CCC(C)[C@H](NC(=O)N1CC(=O)Nc2ccccc21)C(=O)N[C@@H](C(=O)O)c1ccccc1 (stereo partly drawn)	12.3%	?	-2.6	10.1	-1.0%
Cc1ccc(NC(=S)NNc2ncc(C(F)(F)F)cc2Cl)c(C)c1	/	?	-3.1	-5.6	-0.7%
O=C(Cc1cccs1)NCc1ccc(F)cc1	44.5%	-22.2%	22.5*	33.8	2.8%
C/C=C(/C)C(=O)OC1c2c(ccc3ccc(=O)oc23)OC(C)(C)C1OC(C)=O (stereo not drawn)	8.28µM*	?	8.3	9.3	1.6%
O=C(COC(=O)c1cccnc1SC(F)F)NC1CC1	-26.1%	0.0%	/	/	/
Cc1cccc(Cl)c1OCCCN1CCOCC1	12.6%	3.7µM*	21.4*	48.9*	-3.4%
COc1ccc(OCC(=O)N/N=C(\C)CC(=O)Nc2cccc([N+](=O)[O-])c2)cc1	-12.3%	5.7%	-2.4	-1.5	-5.6%
Cc1ccccc1NC(=O)CCc1nnc2ccc(N3CCC4(CC3)OCCO4)nn12	-17.4%	20.5%	-0.7	7.7	1.0%
Cc1cccc(-c2noc(CCCC(=O)NC3CCCCC3)n2)c1	-2.0%	12.4%	-4.6	-11.1	-4.3%
Cc1nc2cc(N3CCN(C)CC3)c(NC(=O)Cc3ccccc3)cc2c(=O)n1Cc1ccccc1	10.4µM*	-7.4%	89.5*	55.1*	0.7%
Cn1c(CCN2CCOCC2)nc2cc(NC(=O)c3cccs3)ccc21	-3.8%	7.2%	16.4	-11.2	0.3%
Cc1nc2ccc(S(=O)(=O)NCC(=O)NC(C)c3ccccc3)cc2s1 (stereo not drawn)	0.4%	-9.5%	-9.3	-10.2	7.1%
N#Cc1cc2c(nc1SCC1COc3ccccc3O1)CCC2 (stereo not drawn)	34.1%	/	35.4*	58.3*	5.4%
CC(=O)c1ccc(NC(=O)C(C)OC(=O)c2cccc(-n3cnnn3)c2)cc1 (stereo not drawn)	-0.5%	23.9%	/	/	/
CCC1CCCCN1CCCNC(=O)CNC(=O)c1nn(-c2ccc(OC)c(Cl)c2)c(=O)c2ccccc12 (stereo not drawn)	5.22µM*	?	-2.8	-11.7	2.8%
